Drawing on PubChem BioAssay (EPA / NIEHS), this text covers outcome and AC50 for eight compounds.

Assay [1] can be described thus: ATG_CRE_CIS: Attagene CIS-FACTORIAL HepG2 Assay for human cAMP Responsive Element (CRE) binding protein 3 (AID 2282926). The note with it: HepG2 CRE cis-reporter, Attagene multiplexed mRNA; actives raise or lower the signal. The method, boiled down:
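We dosed HepG2 cells bearing multiple cis-promoter reporter units for 24 h and measured reporter mRNA by RT-PCR with capillary electrophoresis detection. Bidirectional concentration-response fitting used DMSO as negative control.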

The target of assay [2] is CCAAT/enhancer-binding protein beta (Homo sapiens) (UniProt P17676). As to the kind of experiment: ATG_C_EBP_CIS: Attagene CIS-FACTORIAL HepG2 Assay for human CCAAT/Enhancer Binding Protein (C/EBP) beta (AID 2282927). The note with it: HepG2 Attagene cis-factorial transcription factor reporter; actives raise or lower the signal. In a few lines: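 Changes in reporter mRNA, rather than exogenous chimeric receptor activity, reflect native C/EBP signalling in transfected HepG2 cells dosed for 24 h; transcripts are detected by RT-PCR and capillary electrophoresis.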

Assay [3] is described as follows: ATG_CMV_CIS: Attagene CIS-FACTORIAL HepG2 Assay for human CMV (Internal Marker) (AID 2282928).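 Also: endpoint acts as a background internal control marker rather than a target.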 The note with it: HepG2 CMV promoter reporter, transcription factor profiling; actives raise or lower the signal. In a few lines:
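Endogenous transcription factor activity read in HepG2 via transfected cis-promoter reporter units. After 24 h dosing, reporter mRNA measured by RT-PCR/capillary electrophoresis; gain or loss of signal fit relative to DMSO.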

Assay [4] can be described thus: ATG_DR4_LXR_CIS: Attagene CIS-FACTORIAL HepG2 Assay for human Liver X Receptor (LXR), DR4 submotif (AID 2282929). The note with it: HepG2 Attagene DR4 cis-reporter, mRNA transcription; actives raise or lower the signal. The method, boiled down:
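HepG2, transient MRTU transfection, cis-element (DR4) promoter; 24 h compound exposure; total RNA → oligo(dT) RT → PCR → 6-FAM primer extension → HpaI cut → CE. Gain/loss vs DMSO, bidirectional fit.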

Assay [5] deals with Aryl hydrocarbon receptor (Homo sapiens) (UniProt P35869). The experiment in a line: ATG_Ahr_CIS: Attagene CIS-FACTORIAL HepG2 Assay for human Aryl Hydrocarbon Receptor (Ahr) (AID 2282930). The note with it: HepG2 AhR cis-factorial reporter transcription; actives raise or lower the signal. In a few lines: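 HepG2, transient MRTU (cis) transfection, 24 h exposure. RNA → cDNA → PCR → 6-FAM primer extension → HpaI 2 h 37 C → CE. Fit: bidirectional, DMSO baseline.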

A short description of assay [6]: ATG_AP_1_CIS: Attagene CIS-FACTORIAL HepG2 Assay for human Activator Protein 1 (AP-1) (AID 2282931). The note with it: HepG2 Attagene cis-factorial AP-1 reporter mRNA; actives raise or lower the signal. The method, boiled down:
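Transient MRTU transfection of HepG2 → 24 h chemical treatment → RNA isolation, RT-PCR, 6-FAM labelling, HpaI digest → capillary electrophoresis. Fit: bidirectional, DMSO negative control.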

The nature of assay [7]: ATG_AP_2_CIS: Attagene CIS-FACTORIAL HepG2 Assay for human Activator Protein 2 (AP-2) (AID 2282932). The following applies: HepG2 AP-2 cis-reporter, Attagene transcription factor profiling; actives raise or lower the signal. The method, boiled down: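 Step one: transient transfection of HepG2 with reporter transcription units. Step two: 24 h chemical exposure. Step three: RNA extraction, RT-PCR, labelled fragment analysis by capillary electrophoresis; DMSO serves as baseline.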

Assay [8] in a line: ATG_BRE_CIS: Attagene CIS-FACTORIAL HepG2 Assay for human Bone Morphogenetic Protein (BMP) Response Element (BRE) (AID 2282933). The following applies: HepG2 BMP response element reporter, Attagene transcription factor profiling; actives raise or lower the signal. In a few lines:
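Fluorescence-labelled reporter cDNA fragments, separated by capillary electrophoresis, gave the signal for this component of a 52-readout multiplex. HepG2 cells were transfected, exposed to chemicals for 24 h, and compared with DMSO using bidirectional fitting.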

Assay [9] in a line: ATG_E_Box_CIS: Attagene CIS-FACTORIAL HepG2 Assay for human Enhancer Box (E-box) (AID 2282936). The note with it: HepG2 E-box cis-reporter transcription, actives raise or lower the signal. The method, boiled down: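 DMSO served as negative control and baseline for bidirectional fitting. Human hepatoma HepG2 cells, transiently transfected with cis-reporter constructs, were dosed 24 h; reporter mRNA read by RT-PCR and capillary electrophoresis.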

Assay [10] is described as follows: ATG_M_61_CIS: Attagene CIS-FACTORIAL HepG2 Assay for M61 Transcription Factor (Internal Marker) (AID 2282937). The note with it: HepG2 Attagene CIS-FACTORIAL M61 internal marker reporter; actives raise or lower the signal. The method, boiled down: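 Human liver HepG2, transient MRTU transfection (cis promoter elements), 24 h compound. Total RNA → oligo(dT) RT → PCR → FAM label → HpaI → CE. Internal background marker; bidirectional fitting, DMSO = baseline.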

Assay [11] in a line: ATG_EGR_CIS: Attagene CIS-FACTORIAL HepG2 Assay for human Early Growth Response 1 (EGR1) (AID 2282938). The following applies: HepG2 Attagene CIS-FACTORIAL EGR reporter mRNA; actives raise or lower the signal. The method, boiled down:
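Transient transfection of human HepG2 with multiple cis-regulated reporter units, chemical exposure 24 h, total RNA isolated. Reverse transcription, PCR, fluorescent labelling and capillary electrophoresis quantify reporter transcripts; activity fitted bidirectionally against DMSO.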

Assay [12] in a line: ATG_M_19_CIS: Attagene CIS-FACTORIAL HepG2 Assay for M19 Transcription Factor (Internal Marker) (AID 2282939). The note with it: HepG2 Attagene CIS-FACTORIAL M19 internal marker reporter; actives raise or lower the signal. The method, boiled down: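 HepG2, MRTU transient transfection, 24 h dosing. Total RNA → RT-PCR → 6-FAM primer extension → HpaI digest → CE fluorescence. Bidirectional curve fit, DMSO negative control.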

The nature of assay [13]: ATG_ERE_CIS: Attagene CIS-FACTORIAL HepG2 Assay for Estrogen Response Element (ERE) (AID 2282940). The note with it: HepG2 ERE cis-reporter, Attagene RNA transcript; actives raise or lower the signal. In a few lines: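 After a 24 h chemical treatment, RNA from reporter-transfected HepG2 cells is reverse-transcribed, PCR-amplified and fluorescently labelled. Fragments separated by capillary electrophoresis give reporter signal; DMSO serves as negative control.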

A short description of assay [14]: ATG_Ets_CIS: Attagene CIS-FACTORIAL HepG2 Assay for human Erythroblast Transformation Specific (ETS) (AID 2282941). The following applies: HepG2 ETS cis-reporter transcription, actives raise or lower the signal. In a few lines: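 Steps: transfect HepG2 with multiple reporter units; treat compound 24 h; isolate RNA, DNase-treat, reverse-transcribe; PCR-amplify, label with 6-FAM, digest with HpaI; separate by capillary electrophoresis. Activity fitted both directions versus DMSO.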

The target in assay [15] is Hepatocyte nuclear factor 3-beta (Homo sapiens) (UniProt Q9Y261). As to the kind of experiment: ATG_FoxA2_CIS: Attagene CIS-FACTORIAL HepG2 Assay for human Forkhead box A2 (FOXA2) (AID 2282942). The following applies: HepG2 cis-reporter transcription factor activity, 24 h; actives raise or lower the signal. In a few lines: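 Transient MRTU transfection of HepG2 liver cells; 24 h treatment; total RNA → oligo(dT) RT → PCR → FAM primer extension → HpaI cut → CE. Bidirectional fit vs DMSO.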

Assay [16] is described as follows: ATG_FoxO_CIS: Attagene CIS-FACTORIAL HepG2 Assay for human Forkhead box O (FoxO) (AID 2282943). The note with it: HepG2 Attagene cis-reporter, FoxO element, mRNA; actives raise or lower the signal. The method, boiled down:
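Human hepatoma HepG2 cells carry transiently introduced reporter transcription units controlled by cis promoter elements. Chemical treatment lasted 24 h, and mRNA signal was compared with DMSO.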

Assay [17] is described as follows: ATG_GLI_CIS: Attagene CIS-FACTORIAL HepG2 Assay for human Zinc Finger Protein GLI1 (AID 2282945). The note with it: HepG2, Attagene cis-factorial reporter mRNA, GLI element; actives raise or lower the signal. The method, boiled down:
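Bidirectional curve fits relative to DMSO, using reporter mRNA levels from RT-PCR plus capillary electrophoresis. Cells were HepG2 transiently carrying cis-regulated reporter constructs, harvested 24 h after dosing.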

For assay [18], the target named is Retinoic acid receptor alpha (Homo sapiens) (UniProt P10276). The experiment in a line: ATG_DR5_RAR_CIS: Attagene CIS-FACTORIAL HepG2 Assay for human Retinoic Acid Receptor Alpha (RARE), DR5 submotif (AID 2282934). The note with it: HepG2 Attagene cis-factorial RARE DR5 reporter, mRNA; actives raise or lower the signal. In a few lines:
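HepG2, transient cis-reporter transfection, 24 h exposure. mRNA readout: RT-PCR, FAM label, HpaI cut, capillary electrophoresis. DMSO baseline, gain/loss fitting.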

The target of assay [19] is Transcription factor E2F1 (Homo sapiens) (UniProt Q01094). The experiment in a line: ATG_E2F_CIS: Attagene CIS-FACTORIAL HepG2 Assay for human E2F Transcription Factor 1 (AID 2282935). The following applies: HepG2 Attagene cis-reporter, E2F reporter RNA transcripts; actives raise or lower the signal. The method, boiled down: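 Total RNA from 24 h-treated, reporter-transfected HepG2 cells undergoes DNase I treatment, oligo(dT) reverse transcription, PCR and 6-FAM primer extension before capillary electrophoresis.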

The nature of assay [20]: ATG_GATA_CIS: Attagene CIS-FACTORIAL HepG2 Assay for human GATA Binding Protein (AID 2282944). The following applies: HepG2 GATA cis-element reporter, Attagene multiplex mRNA; actives raise or lower the signal. In a few lines: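 Cells: HepG2, transiently transfected with cis-regulated reporter transcription units. Exposure: 24 h. Detection: RT-PCR plus capillary electrophoresis of FAM-labeled fragments. Analysis: bidirectional, DMSO as baseline.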

The source made the active and inactive calls. The calls were made as follows: active = hit-call score of the fitted dose curve at least 0.9, where 1 is the maximum; inactive = score below 0.9.

Hepatocyte nuclear factor 3-beta (Homo sapiens), sequence (Q9Y261 whole entry, looked up): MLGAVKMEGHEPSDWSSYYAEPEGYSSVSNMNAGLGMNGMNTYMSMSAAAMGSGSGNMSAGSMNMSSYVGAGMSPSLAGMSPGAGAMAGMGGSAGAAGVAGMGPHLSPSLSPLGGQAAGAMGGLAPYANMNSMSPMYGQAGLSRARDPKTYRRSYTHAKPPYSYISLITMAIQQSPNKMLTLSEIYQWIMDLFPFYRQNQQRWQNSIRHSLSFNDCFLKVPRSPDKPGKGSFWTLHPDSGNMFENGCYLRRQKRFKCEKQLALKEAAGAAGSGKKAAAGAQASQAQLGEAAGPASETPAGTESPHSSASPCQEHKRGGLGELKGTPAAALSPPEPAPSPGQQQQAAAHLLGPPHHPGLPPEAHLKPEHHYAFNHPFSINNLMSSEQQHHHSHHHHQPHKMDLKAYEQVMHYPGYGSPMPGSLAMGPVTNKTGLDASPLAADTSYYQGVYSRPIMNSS
Aryl hydrocarbon receptor (Homo sapiens), sequence (P35869 whole entry, looked up): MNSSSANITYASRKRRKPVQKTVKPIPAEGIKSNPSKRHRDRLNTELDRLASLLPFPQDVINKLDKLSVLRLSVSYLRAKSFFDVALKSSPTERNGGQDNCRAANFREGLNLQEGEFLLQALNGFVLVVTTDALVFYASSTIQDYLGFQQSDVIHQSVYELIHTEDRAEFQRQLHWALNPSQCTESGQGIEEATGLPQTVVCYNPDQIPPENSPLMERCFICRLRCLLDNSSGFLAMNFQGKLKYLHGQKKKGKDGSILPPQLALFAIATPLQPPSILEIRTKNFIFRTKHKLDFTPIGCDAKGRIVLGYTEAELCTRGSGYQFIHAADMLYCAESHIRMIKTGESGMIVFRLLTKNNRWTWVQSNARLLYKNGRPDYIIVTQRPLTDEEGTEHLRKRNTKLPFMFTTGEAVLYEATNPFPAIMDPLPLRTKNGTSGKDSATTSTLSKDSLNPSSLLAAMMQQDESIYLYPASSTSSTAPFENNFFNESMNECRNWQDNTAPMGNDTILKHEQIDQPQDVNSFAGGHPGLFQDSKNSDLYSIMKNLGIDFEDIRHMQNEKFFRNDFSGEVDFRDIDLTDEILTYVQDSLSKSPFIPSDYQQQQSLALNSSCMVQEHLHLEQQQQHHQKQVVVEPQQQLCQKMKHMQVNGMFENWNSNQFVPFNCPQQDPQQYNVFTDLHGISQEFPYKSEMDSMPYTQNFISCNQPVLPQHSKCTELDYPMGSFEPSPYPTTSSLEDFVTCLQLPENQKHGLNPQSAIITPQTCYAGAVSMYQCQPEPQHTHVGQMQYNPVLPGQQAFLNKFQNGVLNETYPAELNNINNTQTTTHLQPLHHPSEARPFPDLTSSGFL
Retinoic acid receptor alpha (Homo sapiens), sequence (P10276 whole entry, looked up): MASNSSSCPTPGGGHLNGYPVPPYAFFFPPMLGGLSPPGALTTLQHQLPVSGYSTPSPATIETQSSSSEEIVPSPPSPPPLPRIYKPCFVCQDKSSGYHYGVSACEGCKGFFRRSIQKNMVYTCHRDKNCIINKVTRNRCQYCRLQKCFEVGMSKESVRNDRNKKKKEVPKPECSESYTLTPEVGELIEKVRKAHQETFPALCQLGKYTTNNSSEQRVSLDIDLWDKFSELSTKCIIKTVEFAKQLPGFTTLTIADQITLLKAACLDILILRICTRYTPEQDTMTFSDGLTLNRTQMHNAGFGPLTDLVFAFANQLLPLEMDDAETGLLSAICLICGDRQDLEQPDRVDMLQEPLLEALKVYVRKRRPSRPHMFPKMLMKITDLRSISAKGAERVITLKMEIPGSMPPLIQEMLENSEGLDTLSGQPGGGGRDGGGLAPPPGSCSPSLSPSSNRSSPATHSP
CCAAT/enhancer-binding protein beta (Homo sapiens), sequence (P17676 whole entry, looked up): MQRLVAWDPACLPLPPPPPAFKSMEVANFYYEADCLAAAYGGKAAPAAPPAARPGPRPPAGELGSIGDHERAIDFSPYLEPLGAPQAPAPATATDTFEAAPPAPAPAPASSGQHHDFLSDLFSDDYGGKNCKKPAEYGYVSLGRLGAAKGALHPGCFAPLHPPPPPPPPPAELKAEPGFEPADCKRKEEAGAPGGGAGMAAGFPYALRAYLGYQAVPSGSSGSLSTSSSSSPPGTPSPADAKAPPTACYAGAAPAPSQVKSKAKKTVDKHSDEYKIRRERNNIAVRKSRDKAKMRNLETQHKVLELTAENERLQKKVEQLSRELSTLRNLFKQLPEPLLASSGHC
Transcription factor E2F1 (Homo sapiens), sequence (Q01094 whole entry, looked up): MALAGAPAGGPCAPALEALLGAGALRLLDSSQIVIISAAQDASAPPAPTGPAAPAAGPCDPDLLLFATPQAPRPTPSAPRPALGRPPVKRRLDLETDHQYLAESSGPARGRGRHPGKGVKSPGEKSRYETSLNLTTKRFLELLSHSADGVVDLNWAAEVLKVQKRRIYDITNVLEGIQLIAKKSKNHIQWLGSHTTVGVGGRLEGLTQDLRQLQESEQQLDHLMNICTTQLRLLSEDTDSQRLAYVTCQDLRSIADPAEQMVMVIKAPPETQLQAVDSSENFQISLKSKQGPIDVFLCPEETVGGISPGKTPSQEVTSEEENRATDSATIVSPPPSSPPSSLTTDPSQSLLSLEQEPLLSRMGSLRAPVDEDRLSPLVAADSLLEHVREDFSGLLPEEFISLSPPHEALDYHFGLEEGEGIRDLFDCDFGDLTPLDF

Take `C[C@@H](Oc1ccc(CNC(=O)c2cccnc2Oc2ccc3c(c2)OCO3)c(F)c1)C(=O)O`: the call in [1], in assay [2], in assay [3], in assay [4], in assay [5] and in assay [6] was inactive. The call in [7], in assay [8], in assay [9], in assay [10], in assay [11] and in assay [12] was inactive. In addition, the result in assay [13], in assay [14], in assay [15], in assay [16] and in assay [17] was inactive.
In the case of `OCc1ccccc1`, the result in assay [1], in assay [2], in [3], in assay [4], in assay [5] and in [6] was inactive. In addition, the compound was called inactive in assay [7], in assay [18], in assay [9], in assay [10], in assay [11] and in [12]. Further, the compound was classed as inactive in [13], in [14], in assay [15], in assay [16] and in assay [17].
Take `CC(C)c1nnc2ccc(-c3ocnc3-c3cc(F)ccc3F)cn12`: the outcome in assay [1], in assay [2], in assay [3], in [4], in [5] and in [6] was inactive. Moreover, the compound was classed as inactive in assay [7], in [18], in assay [9], in assay [10], in assay [11] and in assay [12]. The result in [13], in assay [14], in assay [15], in assay [16] and in assay [17] was inactive.
Turning to `CCCCOC(=O)c1ccccc1`, the call in assay [1], in assay [2], in assay [3], in [4], in [6] and in [7] was inactive. The result in assay [18], in assay [19], in assay [9], in assay [10], in assay [11] and in assay [12] was inactive. Besides, the compound was called inactive in assay [13], in assay [14], in assay [15], in assay [16], in assay [20] and in assay [17].
`c1ccc2cc3ccccc3cc2c1`: the call in assay [1], in assay [2], in assay [3], in assay [4], in assay [5] and in assay [6] was inactive. In addition, the compound was called inactive in assay [7], in [18], in [9], in [10], in assay [11] and in assay [12]. Moreover, the call in assay [13], in assay [14], in assay [15], in [16] and in assay [17] was inactive.
For `Cn1c(=O)c2[nH]cnc2n(C)c1=O`, the compound was called inactive in assay [1], in assay [2], in assay [3], in [4], in assay [5] and in [6]. Moreover, the outcome in [7], in assay [9], in assay [10], in assay [11], in [12] and in assay [13] was inactive. Moreover, the result in [14], in assay [15], in assay [16] and in [17] was inactive.
With `CC(=O)c1ccccc1`, the outcome in assay [1], in assay [2], in assay [3], in assay [4], in [5] and in assay [6] was inactive. Also, the call in assay [7], in [9], in assay [10], in assay [11], in assay [12] and in assay [13] was inactive. Further, the compound was called inactive in assay [14], in assay [15], in [16], in assay [20] and in assay [17].
By AC50 is commonly meant the midpoint of the concentration-response curve, whichever way the signal moves. Take `COS(C)(=O)=O`: the outcome in assay [1], in assay [2], in [3], in assay [4], in assay [6] and in assay [7] was inactive. Moreover, the call in assay [19], in [9], in assay [10], in [11], in [12] and in assay [13] was inactive. For the same compound, the outcome in [14], in [15], in assay [16], in assay [20] and in assay [17] was inactive. For the same compound, the AC50 in [5] was 22.1 µM (active).
